Source: PubChem
Shown are actives, neighbours in structure and some others; about 6.5% of the full set was active somewhere.
HT1080 IDH1KD tx: kills HT-1080 cells with IDH1 knockdown; HT-1080 IDH1 knockdown viability, ATP luminescence, 48 h; Potency, µM (doses to about 46.1 µM), hits mostly cytotoxic; 360,000 compounds, 2% hits; AID 686971
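% activity derives from luminescence (CellTiter-Glo), normalised to DMSO and no-cell wells. HT-1080-IDH1KD cells, 750/well, had 48 h compound exposure at 37 °C.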
TGFb SMAD3 inh: TGF-b pathway inhibition | HepG2 CAGA-GFP TGF-b/SMAD3 reporter, GFP fluorescence, 18 h; TGF-beta stimulated, 500 pg/mL final | Potency, µM (top dose mostly 46.1 µM), most hits filed as inhibitors | 410,000 compounds, 1.2% hits | AID 588855; further: nearly all actives have a fitted effect of over 65% in size
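HEPG2 CAGA-GFP, 1000 cells/well; 2 h settle, 37 C; cpd via pin tool; TGF-b 500 pg/mL final; 18 h, 37 C; GFP imaging ex488/em500-530; %Activity normalised to -TGF-b and +DMSO controls; CRC fit, curve class.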
HT1080-NT tox: kills 2HG-producing HT-1080-NT fibrosarcoma cells. Potency, µM (top dose mostly 46.1 µM), actives largely listed as cytotoxic. 360,000 compounds, 1.6% hits. HT-1080-NT fibrosarcoma viability, CellTiter-Glo ATP luminescence, 48 h. AID 686970;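 further: NT is the 2HG producing partner of a matched IDH1 knockdown line; nearly all actives have a fitted effect of over 55% in size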
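HT-1080-NT fibrosarcoma cells (2HG-overproducing), 750 cells/well in RPMI with 5% FBS, dosed after 2 h and incubated 48 h at 37C. CellTiter-Glo luminescence normalized to DMSO and no-cell wells; concentration-response curves fitted and classed.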
Giardia kill: Giardia lamblia killing. Giardia lamblia trophozoite viability. activity change, % at 7.66 µM, hits read low. 340,000 compounds, 0.15% hits. AID 540267; in the data active means activity change below about -80%; inconclusive means between about -30% and that limit;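 further: parasites exposed to compound for two days anaerobically before the ATP read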
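Each well holds 100 Giardia trophozoites and compound. After two days (48 hrs) at 37 deg C in anaerobic conditions, ATP is quantified by luminescence.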
HepG2 tox: HepG2 cytotoxicity, counter-screen for TGF-b inhibitors. HepG2 CAGA-GFP viability, ATP luminescence, 18 h. Potency, µM (doses to about 46.1 µM), hits mostly cytotoxic. 410,000 compounds, 0.76% hits. AID 588856
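HepG2 CAGA-GFP cells (1000/well, DMEM with 1% FBS) received compound, then TGF-beta at 500 pg/mL final, and were incubated 18 hours at 37 degrees C. Viability was read by CellTiter-Glo luminescence. Media-only wells were set as complete cell-killing and DMSO as no toxicity.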
IL1B secr inh: blocks inflammasome-driven IL-1 beta release; THP-1 LPS/ATP IL-1B secretion, AlphaLISA, 16 h; active compounds read low; activity change, % at 57.5 µM; 360,000 compounds, 4.7% hits; in the data active means activity change below about -50%; inconclusive means mostly about -30% to -49%
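THP-1 cells pretreated 1 hr with compounds (up to 57.5 uM final), then stimulated with LPS (250 ng/mL final) plus ATP (1.25 mM final); secreted IL-1B measured by AlphaLISA after 16 hr, decreased signal indicating inhibition.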
Numbers stand for hits; – = inactive; ? = inconclusive; · = no result shown; ! = not confirmed by another sample; [ ] = another dose, or the depositor's remark. Unless noted, the call rests on the fitted dose curve; in most records, active means well fitted curve in the direction sought with a large enough effect; inconclusive means small, poorly fitted or top-dose-only effect, or another doubt; inactive means no such curve, though single readings can be large; an effect the other way counts as inactive or inconclusive.

SMILES | HT1080 IDH1KD tx | TGFb SMAD3 inh | HT1080-NT tox | Giardia kill | HepG2 tox | IL1B secr inh
CN(C)c1ccc(C(O)Cc2nc3ccccc3n2C)cc1 (stereo not given) | – | – | – | – | – | -54
Clc1ccc(C(c2nnnn2C2CCCC2)N2CCSCC2)cc1 (stereo not given) | – | – | – | – | – | -62
CN1CCc2c(c3c(n2C)CCN(C)C3c2ccc(F)cc2)C1c1ccc(F)cc1 (stereo not given) | – | – | – | – | – | –
CCOc1ccc(Cl)cc1C1=CC(=O)C[C@H](c2ccc(OC)cc2)C1 | 4.11µM | ? | 2.06µM | – | – | –
O=S(=O)(c1cccc(C(F)(F)F)c1)c1ccc(O)cn1 | – | – | – | – | – | –
CCN(c1ccccc1)S(=O)(=O)c1ccc(Cl)c(NC(=O)CN2CCN(C)CC2)c1 | – | – | –[9.24 µM] | – | – | –
Cc1ccc(S(=O)(=O)N2CCCN(Cc3nc4ccccc4c(=O)[nH]3)CC2)cc1 | – | – | – | – | – | ?
CNCCCCOc1ccccc1-c1ccccc1 | ? | ? | – | – | – | ?
CCCCc1ccc(NC(=O)CSc2nc(=O)n(CCN(CC)CC)c3c2CCCC3)cc1 | ? | – | ? | – | – | -78
COc1cccc(-c2sc3ccc(OC)cc3c2-c2ccc(O)cc2)c1 | – | ? | – | – | – | –
CS(=O)(=O)c1ccc(C(=O)OCc2nnc(-c3ccc(Cl)cc3)o2)cc1[N+](=O)[O-] | 18.4µM | ? | ? | – | – | -77.1
COc1ccccc1-c1cc(C(=O)N2CCCCC2C)no1 (stereo not given) | · | · | · | · | – | ·
Cc1c(Nc2ccc3nonc3c2[N+](=O)[O-])c(=O)n(-c2ccccc2)n1C | – | – | – | – | – | –
CC(C)(C)c1ccc(C(=O)N2CCN(CCNC(=O)C(=O)NCc3ccc(Cl)cc3)CC2)cc1 | ? | ? | ? | – | – | -67
CCC(C)Nc1ccc(NC(C)CC)cc1 (stereo not given) | 9.2µM | 11µM! | 3.7µM | -101! | 13µM! | ?
CC(C)(C)OC(=O)C[C@@H]1C/C=C\C[C@@H](CC(=O)N[C@@H](CO)Cc2ccccc2)C(=O)NCCOC1=O | – | – | – | – | – | –
CC1CCN(S(=O)(=O)c2cccc(C(=O)Nc3ccccc3)c2)CC1 | – | – | – | – | – | -54.2
COc1ccc2c(C)cc(=O)oc2c1 | – | – | – | – | – | –
CN(C)CCC(=O)c1ccc(F)cc1 | – | – | – | – | – | –
O=C(NCC(=O)N1CCN(C(c2ccccc2)c2ccccc2)CC1)c1ccc(Br)o1 | – | – | – | – | – | -73
Cn1c(=Nc2ccccc2)sc2ccccc21 | – | – | – | – | – | –
O=C(/C=C/c1ccc(O)cc1)c1ccc(NC2=C(N3CCCCC3)C(=O)c3ccccc3C2=O)cc1 | ? | 6.3µM | – | – | – | ?
CCCn1c(/N=C/c2ccc3c(c2)OCO3)nc2ccccc21 | – | – | – | – | – | –
O=C(Cc1coc2cc3c(cc12)CCC3)NCC1(N2CCCCC2)CCCCC1 | ? | – | ? | – | – | -82
N=c1oc2ccc(Br)cc2cc1C(=O)NCc1ccccc1 | – | – | – | – | – | –
SMILES | HT1080 IDH1KD tx | TGFb SMAD3 inh | HT1080-NT tox | Giardia kill | HepG2 tox | IL1B secr inh
CCOC(=O)CC(NC(=O)CCc1c(C)nc2c(-c3ccccc3)c(C)nn2c1C)c1ccc(C)cc1 (stereo not given) | · | 10µM | · | · | – | ·
Cc1[nH]n(-c2ccc([N+](=O)[O-])cc2)c(=O)c1C=NCCN1CCN(C(=O)c2cccc(F)c2)CC1 | 16µM | – | 18µM | – | 7.9µM | –
O=C1CCCc2c1cc(C(=O)NCc1ccco1)c(=O)n2-c1ccc(Cl)cc1 | – | – | – | – | – | –
N#Cc1cccnc1N1CCN(C(=O)c2cccc3c2C(=O)c2ccc(Cl)cc2S3(=O)=O)CC1 | – | – | ? | – | – | -99
NCCCC[C@H]1CN=C(N)N1CCC12CC3CC(CC(C3)C1)C2 | – | – | – | – | – | -54.7
Nc1nc(NCc2ccccc2)nc(NCc2ccccc2)c1[N+](=O)[O-] | – | – | – | – | – | –
O=C1S/C(=C\c2ccc(N3CCOCC3)o2)C(=O)N1Cc1ccc(F)cc1 | 3.2µM | – | 6.3µM | – | – | –
CN(C)CCCN(C(=O)CCSc1ccccc1)c1nc2cc3c(cc2s1)OCO3 | 18µM | ? | ? | – | – | -104
C/C(=N/NC(=O)COc1cc(C)ccc1C(C)C)C(=O)O | 6.5µM | – | ? | – | – | –
CSc1ccc(CN2CCN(C(=O)CC(C)C)CC2)cc1 | – | – | – | – | – | –
O=C(NCCNS(=O)(=O)c1ccccc1)c1ccc([N+](=O)[O-])cc1 | – | – | – | – | – | –
Cc1ccc(S(=O)(=O)N2CCCCC2)cc1NC(=O)Cn1ncc(Cl)c(Cl)c1=O | 15µM | ? | 21µM | – | – | -102
O=S(=O)(CCN1C=CC(C(F)(F)F)=NCC1)c1ccc(Cl)cc1Cl | – | – | – | – | – | -68
COc1ccc(C(c2c(C)[nH]n(-c3ccccc3)c2=O)c2c(C)[nH]n(-c3ccccc3)c2=O)cc1OC | – | – | – | – | – | –
CCOC(=O)Cn1nc(C)c(NC(=O)c2cccc([N+](=O)[O-])c2)c1C | ? | – | – | – | – | –
CC(C)=CCC[C@H](C)C[C@@H]1Cc2[nH]c(=S)[nH]c(=O)c2[C@@H](c2ccc(F)cc2)O1 | – | · | – | · | · | –
COc1cc(-c2nnc(SCc3ccccc3Cl)o2)cc(OC)c1OC | – | – | – | – | – | -59
CCSc1nnc(SCC(=O)NC2CCCCC2)s1 | – | – | – | – | 2µM | –
CC1Cc2ccccc2N1C(=O)CN1CCC(n2nnc3cc(C(F)(F)F)ccc32)CC1 (stereo not given) | – | – | – | – | – | -58
Cc1nn(Cc2ccccc2)c2c1C(c1ccc(Cl)cc1)C(C#N)=C(N)O2 (stereo not given) | ? | – | – | – | – | –
O=C(/C=C/c1ccc2ccccc2n1)N1CCN(S(=O)(=O)c2ccc(F)cc2)CC1 | ? | ? | – | – | – | -89
Cc1ccc(N2CC(C(=O)N3CCC(C(=O)Nc4cccc(Br)c4)CC3)CC2=O)cc1 (stereo not given) | – | – | – | – | – | ?
Cc1cnc([N+](=O)[O-])n1CCOC(=O)NC(=O)c1ccc(C(F)(F)F)cc1 | – | – | – | -91 | – | –
COc1ccc(-c2c[n+](CC(=O)N3c4ccccc4Sc4ccccc43)c3n2CCC3)cc1 | ? | – | ? | – | – | -61.5
Cc1cc(C)cc(N/C(N)=N/c2nc(C)cc(C)n2)c1 | – | – | – | – | – | -102
COc1cccc(S(=O)(=O)N(C)C[C@H]2OCc3cnnn3CCCC(=O)N([C@H](C)CO)C[C@H]2C)c1 | – | – | – | · | 18µM | –
CC(C)c1ccc(NC(=O)CSC2=Nc3ccccc3C3=NC(CC(=O)NC4CCCCC4)C(=O)N23)cc1 (stereo not given) | · | ? | · | · | 12.6µM | ·
CCN(CC)C(=O)c1ccc(Nc2nnc(-c3ccc(O)cc3)c3ccccc23)cc1 | – | – | – | – | – | ?
